CYP2C19 inhib – human CYP2C19 inhibition | P33261 | CYP2C19 Supersomes, luciferin-H EGE luminescence, 30 min | inhibition, % at 5 µM | hit rate 21% among 96,000 | AID 778;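 active = CYP2C19 inhibition above a set limit at 5 µM in the primary screen, cut at about 50% in these data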;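 note: plate controls were negative control wells for no effect and 2.5 mM tranylcypromine positive control for full effect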
Pyk2 oligo antag – Pyk2 (human) oligomerization antagonism | Q14289 | Q293 cells, Pyk2 FERM NanoBiT luminescence; active compounds read low | z-score (the deposit names both 25 µM and 10 µM) | hit rate 0.83% among 99,000 | AID 1347419;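 active = Z-score of -3 or lower, scaled per plate to the spread of control and sample wells; inactive = z-score above -3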;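 note: negative z-score means lost luminescence so less FERM oligomerization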
Target sequence (Q14289 whole entry, looked up): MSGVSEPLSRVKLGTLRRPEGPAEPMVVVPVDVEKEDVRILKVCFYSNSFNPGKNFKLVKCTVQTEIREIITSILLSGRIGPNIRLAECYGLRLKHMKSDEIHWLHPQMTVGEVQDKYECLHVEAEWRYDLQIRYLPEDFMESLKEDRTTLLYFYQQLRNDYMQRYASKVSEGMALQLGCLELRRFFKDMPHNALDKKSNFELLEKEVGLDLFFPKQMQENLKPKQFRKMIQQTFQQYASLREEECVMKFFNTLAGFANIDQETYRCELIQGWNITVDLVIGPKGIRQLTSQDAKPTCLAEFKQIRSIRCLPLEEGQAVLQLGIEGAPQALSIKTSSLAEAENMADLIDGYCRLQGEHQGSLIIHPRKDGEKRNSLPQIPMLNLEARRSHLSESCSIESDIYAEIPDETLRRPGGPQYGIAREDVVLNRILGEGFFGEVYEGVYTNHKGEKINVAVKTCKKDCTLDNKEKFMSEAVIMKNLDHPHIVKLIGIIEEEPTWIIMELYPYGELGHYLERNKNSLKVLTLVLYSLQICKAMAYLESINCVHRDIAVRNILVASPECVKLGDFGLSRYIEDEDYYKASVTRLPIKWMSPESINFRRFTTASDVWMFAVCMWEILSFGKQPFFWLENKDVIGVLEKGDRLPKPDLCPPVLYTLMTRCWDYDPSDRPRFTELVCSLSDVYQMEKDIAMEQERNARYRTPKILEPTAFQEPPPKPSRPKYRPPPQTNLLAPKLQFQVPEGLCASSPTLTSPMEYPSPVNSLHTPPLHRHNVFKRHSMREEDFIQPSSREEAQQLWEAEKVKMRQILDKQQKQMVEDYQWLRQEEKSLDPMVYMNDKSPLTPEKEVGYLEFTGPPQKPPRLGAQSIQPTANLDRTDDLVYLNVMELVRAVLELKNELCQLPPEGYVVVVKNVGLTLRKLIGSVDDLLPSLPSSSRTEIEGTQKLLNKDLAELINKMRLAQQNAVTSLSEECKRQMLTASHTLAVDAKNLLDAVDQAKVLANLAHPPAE
CYP2C19 activ – activators of human cytochrome P450 2C19. recombinant CYP2C19, luciferin-H EGE luminescence; active compounds read high; 0 = fully inhibited enzyme, 1 = untreated enzyme. activation factor at 5 µM. 96,000 tested, under 10 active;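 active = activation factor of at least 2 at 5 µM in the primary screen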;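 note: 0 = wells with 2.5 mM tranylcypromine and 1 = vehicle-only wells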
CYP2C9 inhib – blocks human cytochrome P450 2C9; hit rate 20% among 96,000; CYP2C9 Supersomes, luciferin-H conversion, luminescence; inhibition, % at 5 µM; P11712;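 active = blocking of liver enzyme CYP2C9 beyond about 50% at 5 µM, limit read from the data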
Cav32 inh – inhibitors of human Cav3.2 T-type calcium channel; AID 449739; Cav3.2-expressing cells, Fluo-4 calcium fluorescence FDSS; active compounds read low; B-score at 10 µM; O95180; hit rate 4% among 100,000;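 active = single-dose well whose peak fluorescence ratio is a statistical outlier from its plate by either plate-standardised score or position-corrected B-score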
CYP2C9 act – increases human cytochrome P450 2C9 activity | P11712 | recombinant CYP2C9, luciferin-H conversion, luminescence; active compounds read high; factor 1 = untreated enzyme, 0 = blocked | activation factor at 5 µM | hit rate 1.4% among 96,000 | AID 1024;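 active = activation factor of 2 or more for CYP2C9 at a 5 µM dose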;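 note: 0 = sulfaphenazole-blocked wells and 1 = vehicle-only wells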
An asterisk follows results filed as active; · = no result given. In the library only some 27% were active in any assay of this set; here they are far more common.

SMILES	CYP2C19 inhib	Pyk2 oligo antag	CYP2C19 activ	CYP2C9 inhib	Cav32 inh	CYP2C9 act
CC(O)[C@H]1CNC(=O)C(=O)N1CCCCC1CCCCC1 (some centres undefined)	·	·	·	·	0.65	·
CCCCN(C)CCn1c(=S)[nH]c2ccc(N3CCOCC3)cc2c1=O	-14	0.95	1.1	0	0.47	1
COc1cc(C2NC(C(=O)O)CS2)ccc1OCc1ccccc1C#N (centres undefined)	59*	·	0.4	27	0.16	0.7
Cc1cc(C)c(C)c(S(=O)(=O)N2CCC(C(=O)OCC(=O)N3c4ccccc4NC(=O)C3(C)C)CC2)c1C	70*	-0.79	0.3	-60	-1.9	1.6
O=C(Nc1nc(-c2ccc(S(=O)(=O)N3CCCCCC3)cc2)cs1)c1cccs1	10	-0.61	0.9	53*	-1.9	0.5
CC(Oc1ccc(Cl)cc1Cl)c1nc(-c2ccc(NC(=O)c3ccco3)cc2)no1 (centres undefined)	24	-1	0.8	54*	-1.7	0.5
COc1ccccc1N1C(=O)CCC1(C#N)c1ccccc1 (centres undefined)	3	-0.66	1	4	0.53	1
COC(=O)[C@H](CCSC)NC(=O)Nc1ccc(OC)cc1OC	15	1.1	0.9	-24	-0.23	1.2
COc1cc(-c2nnc(SCc3cccnc3)n2C)cc(OC)c1O	30	0.89	0.7	15	-0.0084	0.9
CC1(C)Cc2cccc(OCC(=O)NC3CC3)c2O1	45	0.14	0.6	18	-0.14	0.8
Cc1ccc(NC(=O)c2ccc(CSc3nnc(-c4ccncc4)n3C)cc2)c(C)c1	20	1.3	0.8	66*	1.1	0.3
Cn1nc(-c2ccc(Cl)cc2)c2cc(C(=O)N3CCN(c4ccccc4)CC3)sc21	38	·	0.6	84*	-0.97	0.2
O=C(c1ccc(CN2CCOCC2)cc1)N1CCN(c2ccccc2)CC1	·	-1.2	·	·	1	·
Clc1ccc(Sc2cc(N3CCOCC3)nc(-c3ccccc3)n2)cc1	27	1.4	0.7	30	0.12	0.7
Cn1c(C(C#N)C(=O)c2ccco2)nc2ccccc21 (centres undefined)	5	0.2	0.9	51*	1.1	0.5
CCOC(=O)c1[nH]c2c(c1C)C(=O)CC(c1ccc(OCC)c(OC)c1)C2 (centres undefined)	76*	0.35	0.2	90*	0.97	0.1
Cc1ccc(C(=O)CSc2ccccn2)cc1	82*	0.17	0.2	43	0.16	0.6
Cc1ccc(CNC(=O)C23CN(Cc4ccccc4)CC2C(c2cccc([N+](=O)[O-])c2)=NO3)cc1 (centres undefined)	88*	·	0.1	61*	-2.6	0.4
O=C(CN(C(=O)C1COc2ccccc2O1)c1ccccc1)NCC1CCCO1 (centres undefined)	51*	0.45	0.5	8	2.5	0.9
COc1cc2cc(C)c(SCC(=O)N3CCOCC3)nc2cc1OC	16	-0.63	0.8	37	1.1	0.6
Cc1cc(C(=O)NCCC2=CCCCC2)no1	48	0.45	0.5	-2	0.19	1
O=C(C1=COCCO1)N1CCN(S(=O)(=O)c2cccc(Cl)c2Cl)CC1	25	0.38	0.7	17	1.2	0.8
COc1ccc2c(c1)C(=O)c1ccccc1CO2	11	0.65	0.9	9	0.046	0.9
Cc1cc(C)c(N2CCN(S(=O)(=O)N3CCCCCC3)CC2)c(C)c1	80*	0.02	0.2	73*	-0.054	0.3
COc1ccccc1N1CCN(C(=O)Cn2nc(C(F)(F)F)c3c2CCC3)CC1	48	2.6	0.5	-94	0.48	1.9
SMILES	CYP2C19 inhib	Pyk2 oligo antag	CYP2C19 activ	CYP2C9 inhib	Cav32 inh	CYP2C9 act
CCOc1ncccc1C(=O)OCC(=O)N1CCN(S(=O)(=O)c2ccc(Cl)cc2)CC1	2	-0.95	1	-10	0.91	1.1
CCc1nc(SCC(=O)Nc2ccc3c(c2)OCCO3)c2oc3ccccc3c2n1	24	-0.16	0.8	52*	·	0.5
CC1(C)NC(=O)N(CC(O)Cn2nnc3ccccc32)C1=O (centres undefined)	69*	1.5	0.3	33	·	0.7
Cc1ccc(CNC(=O)C(NS(=O)(=O)c2cccs2)C(C)C)cc1 (centres undefined)	85*	0.2	0.1	52*	0.31	0.5
Cc1cc(OCc2nc(-c3ccc(NC(=O)c4cccnc4)cc3)no2)ccc1Cl	5	0.52	0.9	23	0.27	0.8
CN1CCN(C(=O)C2CCCCC2C(=O)O)CC1 (centres undefined)	-1	·	1	-15	0.5	1.1
COc1cccc(CNCc2ccc(SC)cc2)c1OC	100*	0.49	0	16	0.05	0.8
Cc1ccc(-c2nc(N/N=C/c3ccncc3)c3ccccc3n2)cc1	98*	-2.4	0	94*	0.0053	0.1
CCOC(=O)C1=C(Cc2ccc(Cl)cc2)C(=O)c2ccccc2C1=O	100*	-0.9	0	95*	-1.7	0.1
CCOc1ccc(C(=O)N2CCSC2=S)cc1	·	-0.19	·	·	-0.71	·
COC(=O)c1sccc1NC(=O)c1ccco1	-9	0.56	1.1	2	0.035	1
Cc1nn(C(C)C(=O)NCCCc2ccccc2)c(=O)c2cc3occc3n12 (centres undefined)	71*	0.85	0.3	68*	0.32	0.3
COc1ccc(NC(=O)Cc2cccs2)c(OC)c1	79*	-0.57	0.2	10	-0.33	0.9
N#CCCN/N=C(/Cc1nc2ccccc2[nH]1)c1cccc(Cl)c1	86*	-0.78	0.1	63*	0.12	0.4
COc1ccc2c(CCNC(=O)c3ccco3)c[nH]c2c1	79*	0.92	0.2	39	·	0.6
NC(=O)CSCc1cccc(Br)c1	·	-0.59	·	·	-0.1	·
CCOC(=O)c1snc(C(=O)NC2CCCCC2)c1N	16	-0.05	0.8	28	-0.28	0.7
O/C(=C\Sc1nnc(Cc2ccccc2)o1)c1ccc(Br)cc1	79*	0.16	0.2	93*	-3.6	0.1
NC(=O)C1CCCN(C(=S)Nc2cccc3ccccc23)C1 (centres undefined)	·	-1.9	·	·	·	·
CCOC(=O)CNC(=O)CSc1nc2cccnc2n1C	32	0.69	0.7	-5	0.55	1.1
CC(=O)NC(N1CCCCC1)C(F)(F)C(F)(F)C(F)(F)C(F)F (centres undefined)	99*	0.65	0	65*	-1.3	0.3
CCN1C(=O)/C(=C/c2nc3ccccc3c(=O)n2-c2ccccc2)c2ccccc21	4	-3.2*	1	5	0.54	1
COCCNC(=O)c1ccccc1NC(=O)c1ccccc1N(C)S(=O)(=O)c1ccccc1	100*	-0.76	0	93*	-0.035	0.1
Cc1cc(C)n(-c2nc(SCC(=O)NCC3CCCO3)c3c4c(sc3n2)CCCC4)n1 (centres undefined)	63*	·	0.4	85*	·	0.2
Cc1nc2sccn2c1-c1csc(NCc2ccccc2)n1	90*	0.46	0.1	62*	-2.4	0.4

Screens deposited in PubChem BioAssay by several laboratories.
